In PubChem BioAssay (NCATS):
Inconclusive results are not listed. Unmarked numbers belong to inactive results. Activity calls are given as the source filed them. Calls come from the whole dose curve; as a rule, active = well fitted activation curve with a large enough effect; inconclusive = small, poorly fitted or top-dose-only effect; inactive = no such curve, though single readings can be large or run the other way.

Target: Rap guanine nucleotide exchange factor 3 (Homo sapiens) (UniProt O95398)
Sequence (O95398 whole entry, looked up): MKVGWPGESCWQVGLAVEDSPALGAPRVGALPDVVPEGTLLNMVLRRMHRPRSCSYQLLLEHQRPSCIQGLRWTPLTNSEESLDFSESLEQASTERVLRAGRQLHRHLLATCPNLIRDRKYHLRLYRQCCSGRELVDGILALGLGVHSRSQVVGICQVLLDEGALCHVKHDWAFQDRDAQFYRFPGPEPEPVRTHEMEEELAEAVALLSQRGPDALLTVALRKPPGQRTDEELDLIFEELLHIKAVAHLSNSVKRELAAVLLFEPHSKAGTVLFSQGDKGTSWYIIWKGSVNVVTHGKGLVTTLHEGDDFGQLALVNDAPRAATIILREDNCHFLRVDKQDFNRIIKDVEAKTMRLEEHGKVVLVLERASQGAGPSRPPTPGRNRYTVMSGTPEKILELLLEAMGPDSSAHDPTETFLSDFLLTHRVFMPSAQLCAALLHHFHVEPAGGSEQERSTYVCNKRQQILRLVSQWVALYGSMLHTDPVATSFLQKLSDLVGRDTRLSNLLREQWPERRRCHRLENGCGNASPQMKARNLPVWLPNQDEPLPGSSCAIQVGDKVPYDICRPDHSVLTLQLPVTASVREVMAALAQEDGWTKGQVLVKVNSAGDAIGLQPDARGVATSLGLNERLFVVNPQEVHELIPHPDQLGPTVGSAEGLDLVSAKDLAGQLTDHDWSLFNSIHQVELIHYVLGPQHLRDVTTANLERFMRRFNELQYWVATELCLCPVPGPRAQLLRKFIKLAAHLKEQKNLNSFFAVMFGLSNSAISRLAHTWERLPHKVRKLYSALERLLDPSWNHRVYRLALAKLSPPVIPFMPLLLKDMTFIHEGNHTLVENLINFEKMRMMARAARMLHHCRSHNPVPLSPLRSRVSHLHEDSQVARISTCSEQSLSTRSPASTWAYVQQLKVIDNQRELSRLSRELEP
Test: Confirmatory qHTS for agonist of cAMP-regulated guanine nucleotide exchange factor 3 (EPAC1) (AID 1645881); note: nearly all actives have a fitted effect of over 75% in size;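 for activation: EPAC1 catalysed release of BODIPY-GDP from Rap1B seen as fluorescence loss; 100% = effect of cAMP agonist control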
Details: EPAC1 Rap1B BODIPY-GDP exchange fluorescence; series mostly up to 154 µM; activation: at the top concentration
Potency is the fitted concentration of half-maximal effect.

| Structure (SMILES) | activation [%] | Potency |
| --- | --- | --- |
| Cc1nc(N)sc1-c1csc(Nc2ncccn2)n1 | 24.6 |  |
| O=C1OC(Cc2ccccc2)(c2ccccc2)c2ccccc21 (stereo not given) | 16.4 |  |
| COc1ccc(C=C(C(C)=O)C(=O)c2ccccc2)cc1 | 18.7 |  |
| Clc1ccc(CSc2nnc(-c3ccccn3)n2Cc2ccco2)cc1Cl | 19.9 |  |
| COC(=O)c1ccc2nc(-c3cccc(Br)c3)c(Cc3ccccc3)n2c1 | 18.4 |  |
| Cc1ccc(C2CC2/C(=N/O)c2ccc(F)cc2)cc1 (stereo not given) | 18.4 |  |
| COc1ccc(OC)c(NC(=O)CSc2ncnc3sc(C)cc23)c1 | 28.5 |  |
| C/C(=N\N(Cc1ccccc1)c1ccccc1)c1cccnc1 | 25 |  |
| Cc1ccc2nc(-c3ccccc3)c(Cc3cccc(Cl)c3)n2c1 | 21.2 |  |
| O=C1Nc2ccccc2/C1=N\N=C\c1ccc(O)c(O)c1 | 28.2 |  |
| Cc1ccc(SCC(=O)Nc2ccccc2N2CCOCC2)cc1 | 4.4 |  |
| COC(=O)C1=CN(c2c(C)cc(C)cc2C)C(N)=C(C#N)C1c1ccccc1 (stereo not given) | 21.7 |  |
| COC(=O)CN(c1nc(C)c(Br)c(OC)n1)S(=O)(=O)c1ccccc1 | 22.1 |  |
| Cc1ccc2sc(N(CCCN(C)C)C(=O)c3nc4ccccc4s3)nc2c1C | -12.7 |  |
| COc1ccccc1/C=C(/C(=O)OCC(=O)Nc1ccc(N(C)C)cc1)c1ccccc1 | 14.7 |  |
| Cc1cccc(Oc2ccccc2NC(=O)C2=COCCO2)c1 | 24.9 |  |
| CC(C)(C)c1cc(NCCCn2ccnc2)n2ncc(-c3ccccc3)c2n1 | 19.4 |  |
| CCC(=O)N(CCC(c1ccc(C)cc1)c1ccco1)Cc1ccco1 (stereo not given) | 4.31 |  |
| CCOc1ccc(C2C3=C(CCCC3=O)Nc3ccc4ncccc4c32)cc1 (stereo not given) | 8.27 |  |
| CN(Nc1cccc(Cl)c1)c1cccc(Cl)c1 | 11.9 |  |

| Structure (SMILES) | activation [%] | Potency |
| --- | --- | --- |
| CC(C)C(NC(=O)C1CC(=O)N(Cc2ccccc2)C1)c1nc2ccccc2[nH]1 (stereo not given) | 25.1 |  |
| COc1ccccc1C1CC(=O)Oc2cc(C)c(Br)c(C)c21 (stereo not given) | 13.2 |  |
| O=C(O)c1cccc(Cn2c(Cl)c(/C=N/NC(=O)c3cc4ccccc4cc3O)sc2=O)c1 | 11.6 |  |
| N#CC1=C2N=C(N)c3c(sc4c3CCCCC4)N2C2=C(C(=O)CCC2)C1c1ccccc1 (stereo not given) | 20.5 |  |
| COc1ccc(C(=O)Oc2ccc(/C=N/Nc3ccc(Cl)c(C(=O)O)c3)cc2OC)cc1 | -1.81 |  |
| N#Cc1c(N)c(C#N)c(-c2ccc(O)cc2)c2c1CCCC2 | 15.8 |  |
| COc1ccc(NC(=O)c2cc(-c3cc(Cl)ccc3C)n[nH]2)cn1 | 12.7 |  |
| S=C(Nc1ccc2nsnc2c1)N1CCCCC1 | 21.2 |  |
| Cc1ccc(CNC(=O)c2cccc3c2C(=O)c2ccc(N4CCCCC4)cc2S3(=O)=O)cc1 |  | 11.2 µM (active) |
| Cc1cc(N(CCO)Cc2ccccc2)n2nc(-c3ccc(C(C)(C)C)cc3)nc2n1 | -47 |  |
| O=C(Nc1ccc(F)cc1)c1cccc(N2C(=O)C3C4C=CC(C5CC45)C3C2=O)c1 (stereo not given) | 14.5 |  |
| CC(=O)Nc1ccc(S(=O)(=O)N2CCN(c3cc(C)ccc3C)CC2)cc1 | 23.1 |  |
| O=C1N(c2ccc(Cl)cc2)C(c2ccccc2)N2CCCN12 (stereo not given) | 1.59 |  |
| COc1ccc(Cl)cc1NC(=O)CN(C)Cc1ccc(OC)c(OC)c1 | 16.9 |  |
| COc1ccc(C(=O)/C=C/c2ccccc2)c(OC)c1 | 20.4 |  |
| Cc1cccc(Cn2nnc3c(=O)[nH]c(C4CCCN(C(=O)c5ccc(C(C)(C)C)cc5)C4)nc32)c1 (stereo not given) | -19.1 |  |
| Cc1ccccc1OCC(=O)Nc1ccc(C(=O)OCc2cc(=O)n3c(C)csc3n2)cc1 | 6.52 |  |
| O=C(/C=C/c1ccco1)Oc1cc(Br)cc(/C=N/NC(=O)c2ccccc2O)c1 | 26.4 |  |
| Cc1nc([N+](=O)[O-])c(Br)n1Cc1ccc(Cl)c(Cl)c1 | 16.6 |  |
| Cc1nc(NC(=O)c2c(-c3ccccc3)c(-c3ccccc3)nn(C)c2=O)sc1C | 4.06 |  |
